Insulin prom inh = TRM-6 insulin promoter activity inhibition; 130,000 tested, 0.9% active; TRM-6 cells (human fetal islet line), insulin promoter-eGFP reporter, imaging; reporter expression induced with tamoxifen; AID 1273; inhibition, % at 2 µM;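 active = inhibition above the mean plus 3 SD, with well images judged a real hit on visual review, cut at about 60% in these data, passing the limit was not always enough; inconclusive = inhibition over the cutoff but images rejected on review; inactive = inhibition not above the cutoff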
Autophagy HCS = autophagy modulation, high-content screen; MEF GFP-LC3 puncta imaging; test concentration mostly 10 µM; calls only at 10 µM (by protocol); 190,000 tested, 0.98% active; AID 463193;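 active = percentage of spot-positive cells more than 3 SD above its plate mean, without a fluorescence outlier flag or 80% toxicity; inconclusive = no clear call, values can overlap the other calls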
eIF4E 4G PPI = eIF4E/eIF4G interaction inhibition in translation initiation; P63073+Q04637; TR-FRET eIF4E-eIF4GI(517-606) binding, 2 h; inhibition, % at 21.7 µM; 220,000 tested, 0.37% active;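 active = inhibition above about 30%, limit read from the data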
Insulin prom up = MIN6 insulin promoter up-regulation. z-score at 5 µM. 190,000 tested, 0.3% active. AID 1625. MIN6 insulin promoter-GFP reporter, high-content imaging; stronger effect = higher value;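 active = z-score above 3 at 5 µM with at least 500 cells counted in the well; inconclusive = wells under 500 cells, flagged as cytotoxic or low count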
PERK inh = inhibitors of human PERK kinase | Q9NZJ5 | CHO PERK-DD fusion, SEAP luminescence translation reporter | inhibition, % at 5.6 µM | 220,000 tested, 0.17% active;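 active = inhibition above the mean inhibition of all tested compounds plus 3 SD, set separately per screening campaign, cut at about 2.9% in these data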;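 also: PERK kinase domain activated by AP20187 dimerizer at 100 nM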
Large screens that a line does not name were inactive; [ ] = remark or other dose. Most compounds without a hit are left out; they make up all but 2% or so of the library.

O=c1c([N+](=O)[O-])cc(C(F)(F)F)cn1Cc1c(Cl)cccc1Cl	PERK inh 3.3 (no result: Insulin prom up)
Cc1cc(NC(=O)CSc2nnc(-c3ccco3)o2)no1	none
CCOC(=O)/C=c1\s/c(=C\c2ccc3cc(OC)ccc3c2)c(=O)n1CC(=O)NCC1CCCO1 (centres undefined)	Autophagy HCS active (no result: Insulin prom inh)
COC(=O)CNC(=O)CSc1ccccn1	none (no result: Insulin prom inh, Autophagy HCS)
O=C1CCCC2=C1C(c1ccc(Br)cc1)c1c([nH]c(=S)[nH]c1=O)N2 (centres undefined)	eIF4E 4G PPI 59
CC(C)Cc1csc(NC(=O)C(C)C)c1C(=O)O	none (no result: Insulin prom inh, Autophagy HCS)
CC(C)(C)c1ccc(Cn2nc(CC(=O)O)c3ccccc3c2=O)cc1	none (no result: Insulin prom up)
O=C(NCc1ccco1)c1cc([N+](=O)[O-])cc([N+](=O)[O-])c1	Insulin prom inh 67
O=C(O)c1nn2c(C(F)(F)F)cc(-c3cccs3)nc2c1Cl	none (no result: Insulin prom inh)
COC(=O)c1cnn2c(C(F)(F)F)cc(-c3ccc(F)cc3)nc12	Insulin prom up 4.23 (no result: Insulin prom inh)
CCN(CC)C(=O)CSc1nnc(COc2cccc(C)c2)n1C	none (no result: Insulin prom up)
COc1ccc(C(=O)c2ccc(N(C)C)cc2)c2ccccc12	Autophagy HCS active (no result: Insulin prom up)
CCCNC(=O)CSc1nnc(-c2ccco2)n1C	none (no result: Insulin prom inh)
CCC(=O)NNC(=O)CCC(=O)Nc1cccc(Cl)c1C	PERK inh 3.0 (no result: Insulin prom inh)
O=C1c2cccc3cccc(c23)C(=O)N1c1cccnc1	none (no result: Insulin prom inh)
CSc1nsc(SC)c1C(=O)O	none
CCOC(=O)c1nn(-c2cccc(Cl)c2)c(C)c1C(C)=O	Insulin prom inh 91.5
COC(=O)c1ccccc1NC(=O)C/C(C)=N/NC(=O)CC#N	Insulin prom inh 71.4
O=C(c1ccc2c(c1)OCO2)N1CCCC1	Insulin prom up 8.9
C=CCOC(=O)c1cc(-c2ccc(/C=C3\C(=O)NC(=O)C(C#N)=C3C)o2)ccc1Cl	eIF4E 4G PPI 60[fluorescence artefact?]
CCOc1c(Br)cc(C2NS(=O)(=O)N=C3CCCCCN32)cc1OC (centres undefined)	none (no result: Insulin prom inh)
CCCCOC(=O)CCN1C(=O)/C(=C2\SC(=S)N(CCC(=O)OCCCC)C2=O)SC1=S	none (no result: Insulin prom inh)
CCN1C(=O)/C(=C/N2CCc3ccccc32)SC1=S	Autophagy HCS active
COc1ccc(CN2CCN(C(=O)CC(C)C)CC2)c2ccccc12	Insulin prom inh 75.3
Cc1cc(C(=O)NNC(=O)NC(C)C)no1	none (no result: Insulin prom inh, Autophagy HCS, Insulin prom up)
CCc1nnc(SCC(=O)Nc2ccc3c(c2)OCO3)o1	Insulin prom inh 68
NC(=O)c1ccc(SCC(=O)NC2CCCCC2)c([N+](=O)[O-])c1	none
CC(=O)Nc1ccc(NC(=O)CSc2nnc(-c3ccco3)o2)cc1	Autophagy HCS active
Cc1c(CN2CCCC(C(=O)c3cccc(OC(C)C)c3)C2)c(=O)n(-c2ccccc2)n1C (centres undefined)	Autophagy HCS active (no result: Insulin prom inh)
CCn1nc(C)c(NC(=O)CSc2nnc(-c3ccco3)n2C)c1C	Insulin prom inh 81.2
CCOC(=O)c1c(NC(=O)C2COc3ccccc3O2)sc2c1CCN(Cc1ccccc1)C2 (centres undefined)	none (no result: Insulin prom inh)
O=C(O)c1cc(-c2ccco2)nn1-c1cccc(Cl)c1	none
CCOc1ccc(C(C)NC(=O)C2CCC2)cc1 (centres undefined)	none
CN1CCN(C(=O)CSc2nc3ccc(NC(=O)c4ccccc4F)cc3s2)CC1	none (no result: Insulin prom inh, Autophagy HCS)
CCOC(=O)c1c(NC(=O)CSc2nnc(-c3ccc(OC)cc3)o2)sc2c1CCC2	Autophagy HCS active (no result: eIF4E 4G PPI, Insulin prom up)
O=C(CCc1ccccc1)NCC(=O)N/N=C/c1ccc(O)cc1O	PERK inh 3.4 (no result: Insulin prom inh, Autophagy HCS)
CCOC(=O)CC(NS(=O)(=O)c1ccc(OC)c(C)c1)c1cccc([N+](=O)[O-])c1 (centres undefined)	Autophagy HCS active (no result: Insulin prom up)
Nc1ccn([C@@H]2O[C@H](CO)[C@@H](O)C2O)c(=O)n1 (some centres undefined)	none (no result: Insulin prom inh, Autophagy HCS)
CCCn1nnc(NC(=O)c2cc(Br)ccc2OC)n1	Insulin prom inh 83.9
C/C(CC(=O)NCc1ccccc1)=N\NC(=O)c1cnccn1	none (no result: Insulin prom inh)
CN(C)c1ccc(S(=O)(=O)NCC(=O)OCC(=O)Nc2cc(Cl)cc(Cl)c2)cc1[N+](=O)[O-]	none
Cc1cccc(Oc2nccc(C(F)(F)F)c2C(=O)Nc2ccc(F)cc2F)c1	Insulin prom up 3.57 (no result: Insulin prom inh, Autophagy HCS)
Cc1ccccc1CSc1nncn1N	eIF4E 4G PPI 46.3
CC[C@@H]1C=C(C)C[C@H](C)C[C@H](OC)[C@H]2O[C@@](O)(C(=O)C(=O)N3CCCC[C@H]3C(=O)O[C@H](/C(C)=C/[C@@H]3CC[C@@H](O)[C@H](OC)C3)[C@H](C)[C@@H](O)CC1=O)[C@H](C)C[C@@H]2OC	PERK inh 95
CCOC(=O)c1cc(-c2ccc(C)cc2)nc2nc(SC)[nH]c(=O)c12	none
CCN1CCN(CCNC(=O)c2ccc(/C=C3/Sc4ccccc4N(Cc4cccc(Cl)c4)C3=O)cc2)CC1	Autophagy HCS active, eIF4E 4G PPI 36 (no result: Insulin prom inh)
CN(C)c1nc(N)nc(/C(C#N)=C/C2CC3C=CC2C3)n1 (centres undefined)	Insulin prom up 3.05
O=c1cc(-c2ccco2)oc2c1ccc1ccccc12	none
Cc1ccc(C(=O)Oc2ccc(/C=N/NC(N)=O)cc2)cc1	none (no result: Insulin prom inh)
C=CCNC(=S)NNC(=O)c1ccccc1OCC	none (no result: Insulin prom inh)
NC(=O)c1cc2c3ccccc3ccn2c1-c1ccccc1	Insulin prom up inconclusive (no result: Insulin prom inh, Autophagy HCS)
CC[n+]1c(C=C2C=C(C)OC(C)=C2)sc2ccccc21	Autophagy HCS active, Insulin prom up inconclusive
CC(=O)Oc1ccc2c(=O)c(Oc3ccccc3)coc2c1OC(C)=O	Autophagy HCS active
N#CCc1c(C#N)c(N)nc(N2CCCC(O)C2)c1C#N (centres undefined)	none
COc1ccc(C(=O)Nc2cc(C)nn2-c2nc3ccccc3[nH]2)c(OC)c1	none
COC(=O)c1nn2c(C(F)(F)F)cc(-c3ccc(Br)o3)nc2c1Br	Autophagy HCS active (no result: eIF4E 4G PPI)
CCOc1ncccc1C(=O)OCC(=O)N(CC)c1ccccc1	Autophagy HCS active
CCn1nc([N+](=O)[O-])c2c(-c3nc4ccccc4o3)c(N)n(CCCOC)c2c1=O	Autophagy HCS active
CCOC(=O)COn1c(=O)c(C)[n+]([O-])c2ccccc21	none
CCN(CC)c1ccc(/C=C/c2nc3ccccc3s2)cc1	Autophagy HCS active (no result: Insulin prom up)
CCOC(=O)c1sc(NC(=O)CSc2nc(C)cc(C)n2)c(C#N)c1C	none
O=C(O)c1csc(N/N=C/c2ccc(Br)cc2)n1	Autophagy HCS active (no result: Insulin prom up)
O=C(Nc1ccc(Oc2ccc(NC(=O)Nc3ccc([N+](=O)[O-])cc3)cc2)cc1)Nc1ccc([N+](=O)[O-])cc1	none (no result: Insulin prom inh, Autophagy HCS)
COc1cc(OC)cc(C(=O)OCc2cc3ccccc3[nH]c2=O)c1	Insulin prom inh 71
O=C(CSc1nc2ccccc2o1)Nc1nccs1	none (no result: Insulin prom inh)
N#Cc1cc2c(nc1SCC1COc3ccccc3O1)CCC2 (centres undefined)	none
Cc1nc(-c2ccccc2)sc1-c1nc(-c2cccnc2)ncc1S(=O)(=O)c1ccccc1	none (no result: Insulin prom inh)

Assay outcomes as filed in PubChem.
